Compound activity: PubChem, National Center for Advancing Translational Sciences (NCATS)
TDP1 cell CPT – growth inhibition of DT40 Tdp1-/-;hTDP1 cells with camptothecin (screen for TDP1 inhibitors); chicken DT40 Tdp1-/-;hTDP1 cells + 20 nM CPT, ATP luminescence, 48 h; Potency, µM (doses to about 46.2 µM), most hits filed as inhibitors; 420,000 tested, 12% active; AID 686979; further: nearly all actives have a fitted effect of over 55% in size
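Chicken DT40 Tdp1-/- cells complemented with human TDP1, 400 cells/well, exposed to compounds plus 20 nM camptothecin for at least 48 h at 37 C; viability read as ATP content by CellTiter-Glo luminescence.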
IL1B secr inh – blocks inflammasome-driven IL-1 beta release; THP-1 LPS/ATP IL-1B secretion, AlphaLISA, 16 h; active compounds read low; activity change, % at 57.5 µM; 360,000 tested, 4.7% active; in the data active means activity change below about -50%; inconclusive means mostly about -30% to -49%
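THP-1 cells pretreated 1 hr with compounds (up to 57.5 uM final), then stimulated with LPS (250 ng/mL final) plus ATP (1.25 mM final); secreted IL-1B measured by AlphaLISA after 16 hr, decreased signal indicating inhibition.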
HT1080NT lethal – kills 2HG-producing HT-1080-NT fibrosarcoma cells | HT-1080-NT fibrosarcoma viability, CellTiter-Glo ATP luminescence, 48 h | Potency, µM (highest dose often 46.1 µM), hits mostly cytotoxic | 360,000 tested, 1.6% active | AID 686970;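 further: NT is the 2HG producing partner of a matched IDH1 knockdown line; nearly all actives have a fitted effect of over 55% in size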
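Luminescent CellTiter-Glo readout after 48 hours of compound exposure at 37 degrees C defined viability of HT-1080-NT cells. Activity was normalized to DMSO wells and cell-free media wells; concentration-response curves were fitted and assigned curve classes.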
HT1080 IDH1KD tx – toxicity to HT-1080 IDH1 knockdown cells (counter line) | HT-1080 IDH1 knockdown viability, ATP luminescence, 48 h | 360,000 tested, 2% active | Potency, µM (series often up to 46.1 µM), actives largely listed as cytotoxic
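Assay cells: HT-1080 with IDH1 knockdown, 750 per well, RPMI/5% FBS. Exposure: 48 h at 37 °C following 2 h pre-incubation. Read: CellTiter-Glo luminescence; fitted concentration-response, curve class assigned.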
TDP1 cell noCPT – qHTS for Inhibitors of human tyrosyl-DNA phosphodiesterase 1 (TDP1): qHTS in cells in absence of CPT; DT40 Tdp1-/- hTDP1 cells, no CPT, ATP luminescence, 48 h; 420,000 tested, 15% active; Potency, µM (series often up to 46.2 µM), hits mostly inhibitors; further: nearly all actives have a fitted effect of over 55% in size
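DT40 Tdp1-/-;hTDP1 cells, no CPT (DMSO vehicle only), 400 cells/well; compounds pin-transferred; ≥48 hr, 37 °C; CellTiter-Glo 30 min RT dark, luminescence read.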
Each line names hits and unclear results; the compound was inactive in the other large screens. An excerpt weighted towards active compounds, which were near 19% of everything screened. Unless noted, the call rests on the fitted dose curve; in most records, active means well fitted curve in the direction sought with a large enough effect; inconclusive means small, poorly fitted or top-dose-only effect, or another doubt; inactive means no such curve, though single readings can be large; an effect the other way counts as inactive or inconclusive.

N#Cc1c2ccc(O)cc2n2ccccc12	TDP1 cell CPT inconclusive, IL1B secr inh -52, TDP1 cell noCPT 8.2µM
COc1ccc(S(=O)(=O)c2cn(C)c3ccc(C)cc3c2=O)cc1	none (no result: IL1B secr inh, HT1080NT lethal, HT1080 IDH1KD tx)
CCN(C(=O)COC(=O)CCC(=O)c1cccs1)c1c(N)n(Cc2ccccc2)c(=O)[nH]c1=O	none
O=C1c2ccccc2C(=O)c2c(O)ccc(O)c21	none (no result: IL1B secr inh, HT1080NT lethal, HT1080 IDH1KD tx)
C=CCc1cccc(/C=N/NC(=O)CNc2ccccc2)c1O	TDP1 cell CPT 21µM, HT1080NT lethal inconclusive, HT1080 IDH1KD tx 18µM, TDP1 cell noCPT 5.2µM
CS(=O)(=O)N1CCC(C(=O)Nc2ccc(Br)cc2F)CC1	none
CCCCCCNc1c(C(=O)OCC)c(=O)[nH]c2ccccc12	TDP1 cell CPT 16µM, TDP1 cell noCPT inconclusive
FC(F)(F)c1nnc2c(Sc3ccccn3)nc3ccccc3n12	TDP1 cell CPT 5.17µM, IL1B secr inh -66.0, HT1080NT lethal inconclusive, HT1080 IDH1KD tx inconclusive, TDP1 cell noCPT 4.61µM
O=C(NCC(=O)N1CCCCCCC1)c1ccc(Cl)c(Cl)c1	TDP1 cell noCPT inconclusive
Cc1nn2c(N)c(C#N)cnc2c1-c1ccc(Cl)cc1	none
CCN(C(=O)Cc1ccc(Br)cc1)C1CCCCC1	TDP1 cell CPT 21µM, TDP1 cell noCPT inconclusive
CSc1nc2c(c(=O)[nH]1)C(c1cccc(F)c1F)CC(=O)N2 (stereo not given)	none (no result: IL1B secr inh, HT1080NT lethal, HT1080 IDH1KD tx)
CCn1c(C)c(C(C)=O)c(NCc2ccccc2)nc1=S	none
CCOc1ccccc1N(CC(=O)Nc1cc(OC)ccc1OC)S(=O)(=O)c1ccccc1	TDP1 cell CPT inconclusive, TDP1 cell noCPT inconclusive
COc1cc(C(=O)NCCC(=O)NCc2cccs2)cc(OC)c1OC	none
Cc1ccc(S(=O)(=O)N(CC(=O)Nc2cccnc2)c2cc(Cl)ccc2C)cc1	TDP1 cell CPT 16.4µM, TDP1 cell noCPT 18.4µM (no result: IL1B secr inh, HT1080NT lethal, HT1080 IDH1KD tx)
NC(=O)[C@H]1CC2(CC(c3cccc(NC(=O)CC(c4ccccc4)c4ccccc4)c3)=NO2)CN1C(=O)C(c1ccccc1)c1ccccc1 (stereo not given in full)	TDP1 cell CPT 18.4µM, TDP1 cell noCPT inconclusive
COC(=O)c1scc(-c2ccc(C)cc2)c1S(=O)(=O)Nc1ccc(OC(F)(F)F)cc1	none (no result: IL1B secr inh, HT1080NT lethal, HT1080 IDH1KD tx)
CCN(CC)C(=O)CSc1nc2cc3c(cc2c(=O)n1CCCC(=O)NCCc1ccc(OC)c(OC)c1)OCO3	TDP1 cell CPT inconclusive, IL1B secr inh inconclusive, TDP1 cell noCPT 18µM
CCOC(=O)c1cc2c(ccn2C)n1CC(=O)N(Cc1ccccc1)c1ccccc1	TDP1 cell CPT 23µM, IL1B secr inh -72, TDP1 cell noCPT inconclusive
CC(C)c1cc(CNC(=O)C2CCC(=O)N(CCc3ccc(Cl)cc3)C2)on1 (stereo not given)	none
NS(=O)(=O)c1cccc(NC(=O)c2cc(=O)c3ccccc3o2)c1	none
O=C(c1ccc(F)cc1)N1CCCC(C(=O)N2CCc3ccccc3C2)C1 (stereo not given)	TDP1 cell CPT inconclusive
O=C1c2cccc3cccc(c23)C(=O)N1CCN1CCN(CC(O)COCc2ccc(Cl)cc2)CC1 (stereo not given)	TDP1 cell CPT 8.2µM, IL1B secr inh inconclusive, HT1080NT lethal 21µM, HT1080 IDH1KD tx inconclusive, TDP1 cell noCPT 15µM
CC(=O)NC(C)(c1ccccc1)c1nc(-c2cccc(C(F)(F)F)c2)cs1 (stereo not given)	TDP1 cell CPT inconclusive, HT1080NT lethal inconclusive, TDP1 cell noCPT 14.6µM
c1cncc(-c2nc(NCc3ccco3)c3ccccc3n2)c1	TDP1 cell noCPT inconclusive
Cc1ccc(S(=O)(=O)c2nc(Cc3ccccc3)oc2N2CCOCC2)cc1	none
Cc1cc(NC(=O)Nc2ccccc2F)ccc1Br	TDP1 cell CPT inconclusive, IL1B secr inh -50, TDP1 cell noCPT inconclusive
COC(=O)c1c(NC(=O)C2c3ccccc3Oc3ccccc32)sc(C)c1C	TDP1 cell CPT 23µM, TDP1 cell noCPT inconclusive
CCOc1ccccc1N(CC(=O)Nc1cccnc1)S(C)(=O)=O	none
CC(=O)c1ccc(N/N=C(/C(N)=O)C2=NC(C)(C)Cc3ccccc32)cc1	TDP1 cell CPT 12µM, TDP1 cell noCPT 9.2µM
CC(=O)c1ccc(N2CCN(S(=O)(=O)c3ccc(-c4coc(C)n4)cc3)CC2)cc1	none (no result: IL1B secr inh, HT1080NT lethal, HT1080 IDH1KD tx)
O=C1C(Cc2ccc(O)cc2)NC(=S)N1C1CCCCC1 (stereo not given)	none
CC(C)NC(=O)c1ccc(COc2ccc(C(C)(C)C)cc2)o1	TDP1 cell CPT inconclusive, HT1080NT lethal inconclusive, TDP1 cell noCPT 13µM
CCc1ccccc1N(CC(=O)NCc1ccco1)C(=O)c1snc(C(N)=O)c1N	TDP1 cell CPT inconclusive, TDP1 cell noCPT 18µM
CCOC(=O)c1cnc2ccc(OC)cc2c1Nc1ccc(N2CCN(C)CC2)cc1	TDP1 cell CPT 23.1µM, HT1080NT lethal inconclusive, HT1080 IDH1KD tx 23.1µM, TDP1 cell noCPT 20.6µM
C/C(=N\Nc1cccc2cccnc12)c1ccc[nH]1	TDP1 cell CPT 2.6µM, TDP1 cell noCPT 4.6µM
COc1ccc(CNC2CCCc3ccccc32)c(OC)c1 (stereo not given)	TDP1 cell CPT inconclusive, IL1B secr inh -50, TDP1 cell noCPT inconclusive
CCOc1ccc(C(=O)CC(NCc2cccs2)C(=O)O)cc1 (stereo not given)	TDP1 cell CPT 8.2µM, HT1080 IDH1KD tx inconclusive, TDP1 cell noCPT 16µM
O=C(NCC(=O)N1CCN(C/C=C/c2ccccc2)CC1)c1ccc(Br)cc1	TDP1 cell CPT 16µM, TDP1 cell noCPT 8.2µM
CCC(C)c1ccccc1NC(=O)CN(C)CCOc1ccc(Cl)cc1 (stereo not given)	TDP1 cell CPT inconclusive, IL1B secr inh -77, HT1080NT lethal inconclusive, HT1080 IDH1KD tx inconclusive, TDP1 cell noCPT 23µM
Nc1ccccc1Nc1cc(-c2ccccc2)nn1-c1ccccc1	TDP1 cell CPT 23µM, TDP1 cell noCPT 21µM
COc1ccc(-n2c(N)c(C(=O)NCc3ccco3)c3nc4ccccc4nc32)cc1OC	TDP1 cell CPT inconclusive, TDP1 cell noCPT inconclusive
COc1ccc(C)cc1S(=O)(=O)n1cnc2ccccc21	TDP1 cell CPT 13µM, TDP1 cell noCPT 15µM
O=C(NC1CCCc2ccccc21)c1ccccc1 (stereo not given)	TDP1 cell noCPT inconclusive
O=C(CSc1ccc(Cl)cc1)N1CCN(c2ncc(C(F)(F)F)cc2Cl)CC1	TDP1 cell CPT inconclusive, HT1080NT lethal inconclusive, HT1080 IDH1KD tx inconclusive, TDP1 cell noCPT inconclusive
O=C(Nc1ccc(Cl)cc1)NC1CCCCC1Cc1ccco1 (stereo not given)	TDP1 cell CPT inconclusive, HT1080NT lethal inconclusive, HT1080 IDH1KD tx inconclusive, TDP1 cell noCPT 18.4µM
Cc1ccc([N+](=O)[O-])cc1NC(=O)C(Sc1ccccc1)c1ccccc1 (stereo not given)	TDP1 cell CPT inconclusive, TDP1 cell noCPT 16.4µM
CCOC(=O)c1cnc2ccccc2c1Nc1ccc(N2CCOCC2)cc1	TDP1 cell CPT inconclusive (no result: IL1B secr inh, HT1080NT lethal, HT1080 IDH1KD tx)
Oc1ccc2ccccc2c1/C=N/Nc1ccccc1	none
